Measured values published in PubChem BioAssay AID720566 (Broad Institute, 2013).
Potency and affinity values are given separately. Calls of active or inactive are those of the source.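 Rule for the calls: active = in all runs, an absorbance decrease of 25% or more of the average positive control decrease; inconclusive = runs conflict, with both active and inactive results; inactive = all runs inactive, opposite-direction effects included.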

biological target: Protein disulfide-isomerase A6 (Homo sapiens) (UniProt Q15084); experiment: reduced insulin turbidity driven by ERp5 (PDIA6) – biochemical, absorbance 650 nm, cherry-picked samples, dose response (AID 720566); conditions: Recombinant ERp5 insulin aggregation; series mostly up to 35 µM;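 note: negative values mean less insulin aggregation so ERp5 inhibition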
Sequence (Q15084 whole entry, looked up): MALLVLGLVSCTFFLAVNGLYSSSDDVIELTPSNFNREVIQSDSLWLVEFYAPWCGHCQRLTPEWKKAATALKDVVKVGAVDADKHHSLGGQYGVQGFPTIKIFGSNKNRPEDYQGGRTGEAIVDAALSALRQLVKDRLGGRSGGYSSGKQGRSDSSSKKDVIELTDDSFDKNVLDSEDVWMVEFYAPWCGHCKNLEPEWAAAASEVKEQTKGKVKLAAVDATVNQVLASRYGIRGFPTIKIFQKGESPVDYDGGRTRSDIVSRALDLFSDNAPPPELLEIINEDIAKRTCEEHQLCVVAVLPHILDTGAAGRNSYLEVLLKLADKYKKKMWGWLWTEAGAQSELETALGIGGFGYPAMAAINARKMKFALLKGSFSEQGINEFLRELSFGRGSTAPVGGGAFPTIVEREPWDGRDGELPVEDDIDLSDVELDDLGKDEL

outcome, inactive:
CCC(=O)Nc1ccc2c(c1)C(=O)N(C)[C@@H]1CC[C@@H](CC(=O)NCC3CC3)O[C@@H]1CO2
COCC(=O)N(C)C[C@@H]1Oc2cc(C#CC(C)(C)O)ccc2S(=O)(=O)N([C@H](C)CO)C[C@@H]1C
CCN1[C@@H]2c3ccc(-c4ccccc4)c(=O)n3C[C@@H]2[C@@H](CO)[C@@H]1C(=O)NCC(F)(F)F
COc1ccc2c3c([nH]c2c1)[C@H](CO)N(Cc1ccccc1Cl)CC31CN(C(=O)C2CC2)C1
C[C@@H]1CN([C@H](C)CO)C(=O)c2cc(C#CCN(C)C)cnc2O[C@H]1CN(C)Cc1cccc(F)c1
C[C@@H]1CN([C@H](C)CO)C(=O)c2cccc(NC(=O)Nc3cccc4ccccc34)c2O[C@H]1CN(C)C(=O)Nc1ccc(C(F)(F)F)cc1
C[C@@H]1CN([C@H](C)CO)C(=O)c2cc(NC(=O)Nc3ccc(C(F)(F)F)cc3)ccc2O[C@@H]1CN(C)S(=O)(=O)c1ccc(F)cc1
CN(C)C(=O)C[C@@H]1C[C@@H]2c3cc(NS(C)(=O)=O)ccc3O[C@@H]2[C@H](CO)O1
CC(=O)Nc1ccc2c(c1)C(=O)N(C)[C@H]1CC[C@@H](CC(=O)NCC3CC3)O[C@H]1CO2
C/C=C/c1ccc2c(c1)O[C@@H](CN(C)S(C)(=O)=O)[C@H](C)CN([C@@H](C)CO)S2(=O)=O
C[C@@H]1CCCCO[C@@H](CN(C)Cc2ccc(C(=O)Nc3ccccc3N)cc2)[C@@H](C)CN([C@H](C)CO)C(=O)c2cc(NS(=O)(=O)c3cccs3)ccc2O1
C[C@@H]1CN([C@H](C)CO)C(=O)c2cccc(NC(=O)Nc3ccc4c(c3)OCO4)c2O[C@H]1CN(C)Cc1ccc(Oc2ccccc2)cc1
CC(C)C(NC(=O)c1ccc(F)cc1)C(=O)N1CCOCC1 (stereo not drawn)
C[C@H]1CN([C@@H](C)CO)C(=O)Cc2cc(NC(=O)Nc3cccc4ccccc34)ccc2O[C@H]1CN(C)Cc1ccc(C(F)(F)F)cc1
Cc1cc(C(=O)Nc2cccc3c2O[C@@H](CN(C)S(=O)(=O)c2ccc(Cl)cc2)[C@@H](C)CN([C@@H](C)CO)C3=O)n(C)n1
CC(=O)Nc1ccc2c(c1)C(=O)N(C)[C@H]1CC[C@H](CC(=O)NCC3CC3)O[C@@H]1CO2
COc1ccccc1CN(C)c1ccc(S(=O)(=O)N2CCN(C)CC2)cn1
CC(C)CC#Cc1cnc2c(c1)C(=O)N([C@H](C)CO)C[C@H](C)[C@H](CN(C)Cc1ccccc1C(=O)O)O2
COCCNC(=O)C[C@@H]1C[C@H]2c3cc(NC(=O)NC4CCCC4)ccc3O[C@H]2[C@@H](CO)O1
C[C@@H]1CCCCO[C@@H](CN(C)C(=O)CCC(F)(F)F)[C@@H](C)CN([C@@H](C)CO)C(=O)c2cc(NS(=O)(=O)c3ccc(Cl)cc3)ccc2O1
C[C@@H]1CN([C@@H](C)CO)C(=O)c2cc(NC(=O)Nc3ccc4c(c3)OCO4)ccc2O[C@@H]1CN(C)Cc1ccc(C(=O)O)cc1
CCCNC(=O)C[C@@H]1C[C@@H]2c3cc(NS(C)(=O)=O)ccc3O[C@@H]2[C@H](CO)O1
Cc1ccc2nc(-c3cccc(Br)c3)c(Cc3cccc(Cl)c3)n2c1
CCC(=O)Nc1ccc2c(c1)C(=O)N(C)[C@H]1CC[C@@H](CC(=O)NCC3CC3)O[C@H]1CO2
O=C(C[C@H]1C[C@@H]2c3cc(NC(=O)NC4CCCC4)ccc3O[C@@H]2[C@@H](CO)O1)NCc1ccc(Cl)cc1
CCCNC(=O)C[C@H]1C[C@H]2c3cc(NS(C)(=O)=O)ccc3O[C@H]2[C@@H](CO)O1
COCC(=O)N(C)C[C@H]1Oc2cc(C#CC(C)(C)O)ccc2S(=O)(=O)N([C@@H](C)CO)C[C@H]1C
COc1ccc(-c2csc(NC(=O)C3CCN(C(=O)c4ccc(F)cc4)CC3)n2)cc1OC
C[C@@H]1CN([C@H](C)CO)S(=O)(=O)c2ccc(-c3ccc(F)cc3)cc2O[C@@H]1CN(C)CC1CC1
COc1ccc(NC(=O)CSc2nnc(NC(=O)C3CC3)s2)cc1OC
C[C@@H]1CN([C@@H](C)CO)C(=O)Cc2cc(NS(=O)(=O)c3cccs3)ccc2O[C@H]1CN(C)C(=O)Nc1ccc(C(F)(F)F)cc1
C/C=C/c1ccc2c(c1)O[C@H](CN(C)Cc1cncnc1)[C@H](C)CN([C@@H](C)CO)S2(=O)=O
CCCNC(=O)C[C@H]1CC[C@@H]2[C@@H](COc3ccc(NC(=O)c4ccccc4)cc3C(=O)N2C)O1
